For 56 compounds, inhibition results are on record in PubChem BioAssay AID1209 (Sanford-Burnham Center for Chemical Genomics, 2008).

Hit rate of the full screen: of about 190,000 compounds, about 810 (0.43%) were called active. Rule as the data show it: active = inhibition above about 50%; inactive = the rest. The full list was thinned out, with actives kept by preference.

The target of this experiment is Mannose-6-phosphate isomerase (Homo sapiens) (UniProt P34949). In words: inhibitors of human PMI, primary screen, biochemical, fluorescence intensity, coupled assay (AID 1209).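 Also: plate controls were DMSO vehicle for no effect and wells lacking substrate for full effect.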 The conditions noted are these: purified PMI enzyme, at 20 µM, hits give high values.
Mannose-6-phosphate isomerase (Homo sapiens), sequence (P34949 whole entry, looked up): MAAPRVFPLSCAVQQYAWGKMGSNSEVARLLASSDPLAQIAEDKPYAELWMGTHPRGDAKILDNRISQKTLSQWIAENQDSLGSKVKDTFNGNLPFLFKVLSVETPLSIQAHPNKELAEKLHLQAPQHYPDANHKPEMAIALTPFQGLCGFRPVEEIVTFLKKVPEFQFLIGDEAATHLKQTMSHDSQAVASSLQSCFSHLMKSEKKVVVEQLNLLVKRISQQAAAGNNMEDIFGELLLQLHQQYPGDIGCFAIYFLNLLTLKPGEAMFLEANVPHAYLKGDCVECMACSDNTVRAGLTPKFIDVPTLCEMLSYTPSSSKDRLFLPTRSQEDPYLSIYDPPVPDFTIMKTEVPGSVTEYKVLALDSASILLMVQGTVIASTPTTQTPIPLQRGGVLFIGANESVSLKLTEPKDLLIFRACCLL
In the case of `O=C(O[C@@H]1Cc2c(O)cc(O)cc2O[C@@H]1c1cc(O)c(O)c(O)c1)c1cc(O)c(O)c(O)c1`, the inhibition – broadly, the change of the read-out against control, counted positive when it falls – was 67.2% (active). In the case of `O=C(CSc1ccc(-c2ccccn2)nn1)c1ccc([N+](=O)[O-])cc1`, the inhibition is 3.7% (inactive).

As to `COc1ccc(N2CCN(C(=O)c3ccc(F)cc3)CC2)c([N+](=O)[O-])c1`, the inhibition is -4.8% (inactive).

In the case of `CCOC(=O)c1cnc2ccc(C)cc2c1NCCO`, the inhibition is -0.9% (inactive). Then `C=C(C)C1Cc2c(C)nn(-c3ccccn3)c2C1` (stereo unspecified), with -7.4% (inactive). Regarding `CC(C)Oc1ccc(OCCn2c(=S)[nH]c3c(N)ncnc32)cc1`, the inhibition is 54.9% (active). For `CCN(CC)S(=O)(=O)c1ccc(NC2c3ccccc3C(=O)N2CCN2CCOCC2)cc1` (stereo unspecified) the value was 18.5% (inactive). For `COCCCNC(=S)N1CCN(c2ccc([N+](=O)[O-])cc2)CC1` the value was 5% (inactive); for `CO[C@H]1C=CO[C@@]2(C)Oc3c(C)c(O)c4c(O)c(c(C=NN5CCN(C6CCCC6)CC5)c(O)c4c3C2=O)NC(=O)C(C)=CC=C[C@H](C)[C@H](O)[C@@H](C)[C@@H](O)[C@@H](C)[C@H](OC(C)=O)[C@@H]1C`, 50.8% (active). Take `Cc1occc(=O)c1O`: the inhibition was -5.2% (inactive). For `CCOc1cc(C(=S)N2CCOCC2)ccc1O`, the inhibition was 66.8% (active). For `Cc1ccc(C)n1-c1cc(S(=O)(=O)N2CCOCC2)ccc1N1CCCC1` the value was 9.8% (inactive). Consider `COc1ccc(C2CC2/C(C)=N/OC(=O)c2ccc(F)cc2)cc1` (stereo unspecified), for which the inhibition was 73.5% (active). For `CCCn1c(NCc2ccco2)nc2c1c(=O)n(C)c(=O)n2C` the value was -8.2% (inactive). Then `O=C(CCn1ccnc1)Nc1ccc2ccccc2c1`, with 13.1% (inactive); and `CN(C)c1ccc(/C=C/C=N/Nc2nc(N3CCOCC3)nc(N3CCOCC3)n2)cc1`, with 7.3% (inactive).

For `Cc1ccc(NC(=O)CN(C)S(=O)(=O)c2cccc3cccnc23)cc1`, the inhibition was 11.9% (inactive). As for `CCOC(=O)c1sc(N)c(C(N)=O)c1C`, the inhibition is 64.3% (active).

On to `Cc1nc(NC(=O)c2ccccc2)sc1-c1csc(Nc2ccc(F)cc2)n1`, for which the inhibition is 45% (inactive). Then `O=C(Nn1cnnc1)c1ccc(Br)s1`, with -17.3% (inactive); and `Clc1nssc1=Nc1ccccc1`, with 57% (active); and `Cc1ccc(S(=O)(=O)N(C)C)cc1NC(=S)Nc1ccc2[nH]c(=O)[nH]c2c1`, with 44.5% (inactive). Then `CCCn1c(CNS(=O)(=O)c2ccc(C)cc2)nc2ccccc21`, with 83.3% (active); and `CC1(C)CNc2cc(N)ccc2S1`, with 82.8% (active). In the case of `COc1cc(/C=C2\SC(=Nc3ccccc3)N(CCc3c[nH]c4ccccc34)C2=O)ccc1OC(C)C(=O)O` (stereo unspecified), the inhibition was 8% (inactive). Then `CCOc1ccccc1NC(=O)c1ccc(NC(=O)c2ccco2)cc1`, with -12.3% (inactive); and `O=C(Nc1ccccc1NS(=O)(=O)c1ccc(F)cc1)C1CCCC1`, with -1.7% (inactive); and `CCOC(=O)c1c(NCc2ccccc2)n[nH]c1C`, with 13.3% (inactive).

`Oc1cccc(/C=N/N(Cc2ccccc2)c2ccccc2)c1`: the inhibition was 10% (inactive).

For the compound `CC1CCN(CC(=O)N2c3ccccc3CC2C)CC1` (stereo unspecified), the inhibition is -23.2% (inactive). For `COc1cccc(C2C(C(=O)Nc3nc4ccccc4s3)=C(C)NC3=C2C(=O)CC(C)(C)C3)c1OC` (stereo unspecified), the inhibition is -10.5% (inactive). For `COc1cccc(CNc2ccc(F)c(Cl)c2)c1OC` the value was -0.3% (inactive).

For `Nc1[nH]c(=S)[nH]c(=O)c1-c1ccccc1`, the inhibition was 21.9% (inactive). For `Cc1ccc(O)c(/C=N/NC(=O)c2[nH]ncc2Br)c1` the value was -11.3% (inactive); for `Cc1ccccc1C(=O)Nc1sc(C)c(C)c1C(=O)c1ccccc1`, 13.9% (inactive). Consider `O=C(O)CSc1ncccn1`, for which the inhibition was -18.2% (inactive).

As to `Cc1ccc2c(nc3s/c(=C/c4cccs4)c(=O)n32)c1C`, the inhibition was -7.9% (inactive). For `COc1ccc(OCC(=O)N/N=C(\C)c2cc3ccccc3o2)cc1` the value was 4.9% (inactive). Then `C=CCn1c(SCc2ccccc2)nnc1-c1cccnc1`, with 1.3% (inactive); and `O=C1c2ccccc2C(=O)N1CCSc1ncn[nH]1`, with -7.4% (inactive). For `CN(c1nnc(N)s1)C1CCCCC1` the value was -8.5% (inactive); for `Cc1cc(C)n2nc(SCC(=O)c3cc(C)n(CC4CCCO4)c3C)nc2n1` (stereo unspecified), -13.5% (inactive).

Consider `CCN(C(=O)CSc1nnc(Cn2nnc3ccccc32)o1)c1nc(C)cs1`, for which the inhibition was 9.1% (inactive).

Turning to `Cc1ccc(N=c2ssnc2Cl)cc1`, the inhibition was 75.1% (active). For `Cn1c(=O)n(Cc2ccc(F)cc2)c(=O)c2c1nc1n2CCCN1C1CCCCC1` the value was 6% (inactive). Then `O=c1[nH][nH]c(-c2ccccc2)c1C=Nc1ccc(Cl)cc1`, with -4.3% (inactive); and `COc1ccccc1OCc1nc(-c2cccc([N+](=O)[O-])c2)no1`, with 2.9% (inactive); and `O=C1C2C3C=CC(CNS(=O)(=O)c4ccccc4[N+](=O)[O-])(O3)C2C(=O)N1c1ccccc1` (stereo unspecified), with -34.8% (inactive). Consider `CC(=O)N1c2ccccc2C2(O)N=C(C)SC12` (stereo unspecified), for which the inhibition was 60.3% (active).

As for `Cc1ccc(S(=O)(=O)c2ccc(C)cc2)cc1`, the inhibition is -0.6% (inactive). With `O=C(O)c1cc(NCc2c(F)cccc2Cl)ccc1N1CCOCC1`, the inhibition is 4.6% (inactive).

As to `Cn1ccnc1SCC(=O)c1c[nH]c2ccccc12`, the inhibition was 4.5% (inactive). For `COC(=O)C1=C(C)NC(C)=C([N+](=O)[O-])C1c1ccccc1C(F)(F)F` (stereo unspecified) the value was -1.2% (inactive); for `COC(=O)c1ccc(C)c(NC(=O)CCc2ccc(OC)cc2)c1`, 11.9% (inactive); for `CCn1c(CNC(=O)Cc2ccc(OC)cc2)nnc1SCCOc1ccccc1`, -11.5% (inactive).

`Cc1ccc(NCC(=O)c2ccc([N+](=O)[O-])cc2)cc1`: the inhibition was -45.3% (inactive).
